Source: PubChem BioAssay (NCI)
About 83,000 compounds went through this panel and 20% of them were active in at least one assay; those are over-represented in the sample as a whole.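 Single-concentration screen, 48 h exposure, 96-well plates. Endpoint: percent growth. Below 10 = active.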 Activity calls are given as the source filed them.

What was measured:
Experiment in all cases: NCI-60 one-dose screen, 48 h (100 = growth as untreated, 0 = no growth, -100 = all killed)
SK-MEL-2 melanoma = settings: 10 µM unless noted
EKVX NSCLC = settings: 10 µM unless noted
SN12C renal = settings: 10 µM unless noted
UO-31 renal = settings: 10 µM unless noted
TK-10 renal = settings: 10 µM unless noted
ACHN renal = settings: 10 µM unless noted
CAKI-1 renal = settings: 10 µM
CCRF-CEM leukemia = settings: 10 µM unless noted
MOLT-4 leukemia = settings: 10 µM unless noted
RPMI-8226 leukemia = settings: 10 µM unless noted
OVCAR-8 ovarian = settings: 10 µM unless noted
OVCAR-5 ovarian = settings: 10 µM unless noted
OVCAR-4 ovarian = settings: 10 µM unless noted
SK-OV-3 ovarian = settings: 10 µM unless noted
IGROV1 ovarian = settings: 10 µM unless noted
OVCAR-3 ovarian = settings: 10 µM unless noted
HS 578T breast = settings: 10 µM unless noted
NCI/ADR-RES ovarian = settings: 10 µM unless noted
SR leukemia = settings: 10 µM unless noted

Measured: growth

CN(C)CCn1c2ccc(N)cc2c2nc3ccccc3nc21
active: MOLT-4 leukemia 8.1%
inactive: SK-MEL-2 melanoma 54.6% | EKVX NSCLC 40.6% | SN12C renal 25.6% | UO-31 renal 23% | TK-10 renal 60.2% | ACHN renal 13.9% | CAKI-1 renal 28.6% | CCRF-CEM leukemia 29.5% | RPMI-8226 leukemia 24.6% | OVCAR-8 ovarian 35.7% | OVCAR-5 ovarian 41% | OVCAR-4 ovarian 53.5% | SK-OV-3 ovarian 37.4% | IGROV1 ovarian 23.2% | OVCAR-3 ovarian 37% | HS 578T breast 76.2% | NCI/ADR-RES ovarian 28.1%

C[C@H]1[C@H](C)CC[C@]2(COC(=O)c3cccnc3)CC[C@]3(C)C(=CC[C@@H]4[C@@]5(C)CCCNC(C)(C)[C@@H]5CC[C@]43C)[C@H]12
active: SR leukemia -8.33%
inactive: SK-MEL-2 melanoma 98.6% | EKVX NSCLC 89.7% | SN12C renal 67.6% | UO-31 renal 59.3% | TK-10 renal 79.9% | ACHN renal 75.7% | CAKI-1 renal 61.5% | CCRF-CEM leukemia 50.1% | MOLT-4 leukemia 44% | OVCAR-8 ovarian 86.2% | OVCAR-5 ovarian 90.9% | OVCAR-4 ovarian 70.5% | SK-OV-3 ovarian 92.5% | IGROV1 ovarian 65% | HS 578T breast 78.8% | NCI/ADR-RES ovarian 88.5%

Cc1cc(Cl)cc(NS(=O)(=O)c2ccc(-c3cnc(C4CC4)o3)cc2)c1
inactive: SK-MEL-2 melanoma 78.1% | EKVX NSCLC 39.4% | SN12C renal 39.6% | UO-31 renal 43.8% | TK-10 renal 83.5% | ACHN renal 46.1% | CAKI-1 renal 37.1% | CCRF-CEM leukemia 18.6% | MOLT-4 leukemia 25.9% | SR leukemia 27.1% | OVCAR-8 ovarian 38.7% | OVCAR-5 ovarian 43.6% | OVCAR-4 ovarian 66.2% | SK-OV-3 ovarian 72.8% | IGROV1 ovarian 33.2% | HS 578T breast 35.6% | NCI/ADR-RES ovarian 10.1%

Cc1cc(NS(=O)(=O)c2ccc(-c3cnc(C4CC4)o3)cc2)ccc1I
inactive: SK-MEL-2 melanoma 63.3% | EKVX NSCLC 42.6% | SN12C renal 43.5% | UO-31 renal 48.7% | TK-10 renal 75.6% | ACHN renal 45.1% | CAKI-1 renal 39.3% | CCRF-CEM leukemia 19.1% | MOLT-4 leukemia 40.8% | SR leukemia 32.9% | OVCAR-8 ovarian 46.4% | OVCAR-5 ovarian 54.6% | OVCAR-4 ovarian 59.9% | SK-OV-3 ovarian 66.2% | IGROV1 ovarian 36.7% | HS 578T breast 40% | NCI/ADR-RES ovarian 14.3%

COc1ccccc1/C=C/C(=O)c1nnn(-c2ccc(C(=O)O)cc2)c1C
inactive: SK-MEL-2 melanoma 98.6% | EKVX NSCLC 87.2% | SN12C renal 84.1% | UO-31 renal 87.6% | TK-10 renal 117% | ACHN renal 94% | CAKI-1 renal 96% | CCRF-CEM leukemia 63.9% | MOLT-4 leukemia 94.4% | SR leukemia 67% | RPMI-8226 leukemia 90.4% | OVCAR-8 ovarian 91.6% | OVCAR-5 ovarian 113% | IGROV1 ovarian 90.4% | HS 578T breast 106% | NCI/ADR-RES ovarian 93.5%

CCNC(=O)Oc1ccc(/C(=C(/C)c2ccc(Cl)cc2)c2ccc(OCCN3CCCC3)cc2)cc1
inactive: SK-MEL-2 melanoma 104% | EKVX NSCLC 80.2% | SN12C renal 75.4% | UO-31 renal 65.8% | TK-10 renal 97.6% | ACHN renal 95% | CAKI-1 renal 85.7% | MOLT-4 leukemia 58.6% | SR leukemia 23.2% | OVCAR-8 ovarian 87.7% | OVCAR-5 ovarian 90.5% | OVCAR-4 ovarian 88.6% | IGROV1 ovarian 78.1% | OVCAR-3 ovarian 99.8% | HS 578T breast 92.8% | NCI/ADR-RES ovarian 78.7%

C=C(C)[C@@H]1CC[C@]2(C(=O)NCCCN(CCC#N)CCC#N)CC[C@]3(C)[C@H](CC[C@@H]4[C@@]5(C)CCC(=O)C(C)(C)[C@@H]5CC[C@]43C)[C@@H]12
inactive: SK-MEL-2 melanoma 102% | EKVX NSCLC 104% | SN12C renal 94.3% | UO-31 renal 95.1% | TK-10 renal 101% | ACHN renal 99.9% | CAKI-1 renal 75% | MOLT-4 leukemia 88.1% | SR leukemia 95.7% | RPMI-8226 leukemia 103% | OVCAR-8 ovarian 105% | OVCAR-5 ovarian 103% | OVCAR-4 ovarian 105% | SK-OV-3 ovarian 104% | IGROV1 ovarian 112% | OVCAR-3 ovarian 118% | HS 578T breast 105% | NCI/ADR-RES ovarian 102%

CSc1ccc(/C(=N/N=C(N)N)c2ccccc2)cc1
inactive: SK-MEL-2 melanoma 58.7% | EKVX NSCLC 48.1% | SN12C renal 27.9% | UO-31 renal 35.1% | TK-10 renal 63.9% | ACHN renal 28.6% | CAKI-1 renal 42% | CCRF-CEM leukemia 10.6% | MOLT-4 leukemia 22.3% | SR leukemia 19.7% | RPMI-8226 leukemia 17.9% | OVCAR-8 ovarian 29.5% | OVCAR-5 ovarian 48.3% | OVCAR-4 ovarian 67.2% | SK-OV-3 ovarian 66.2% | IGROV1 ovarian 21.8% | HS 578T breast 31.8% | NCI/ADR-RES ovarian 40.3%

CC1(C)CC[C@]2(C(=O)O)CC[C@]3(C)C(=CCC4[C@@]5(C)C[C@@H](O)[C@@H]6OC(c7cccc([N+](=O)[O-])c7)OC[C@@]6(C)C5CC[C@]43C)C2C1 (some centres not stated)
inactive: SK-MEL-2 melanoma 88.5% | EKVX NSCLC 57.6% | SN12C renal 62% | UO-31 renal 59.9% | TK-10 renal 71.9% | ACHN renal 39.4% | CAKI-1 renal 79.7% | MOLT-4 leukemia 48.2% | SR leukemia 72.7% | RPMI-8226 leukemia 56% | OVCAR-8 ovarian 58.7% | OVCAR-5 ovarian 97.2% | OVCAR-4 ovarian 83.2% | IGROV1 ovarian 74.4% | OVCAR-3 ovarian 81.9% | HS 578T breast 94.1% | NCI/ADR-RES ovarian 39.7%

O=C(Nc1cccc(Cl)c1)Nc1nc2ccc(-c3cccc4ccccc34)cc2s1
inactive: SK-MEL-2 melanoma 82.6% | EKVX NSCLC 56.4% | SN12C renal 53% | UO-31 renal 47.4% | TK-10 renal 74.7% | ACHN renal 40.3% | CAKI-1 renal 37.9% | CCRF-CEM leukemia 40.4% | MOLT-4 leukemia 41.5% | SR leukemia 90% | OVCAR-8 ovarian 42.9% | OVCAR-5 ovarian 84% | OVCAR-4 ovarian 20.4% | IGROV1 ovarian 55.2% | OVCAR-3 ovarian 13.5% | HS 578T breast 72.9% | NCI/ADR-RES ovarian 57.5%

CCOC(=O)C1=C(C)Nc2nnc(Nc3ccccc3)n2C1c1ccccc1 (configuration not stated)
active: OVCAR-3 ovarian 5.94%
inactive: SK-MEL-2 melanoma 99.7% | EKVX NSCLC 69% | SN12C renal 30.5% | UO-31 renal 69.5% | TK-10 renal 81.8% | ACHN renal 14.7% | CAKI-1 renal 69% | RPMI-8226 leukemia 77% | OVCAR-8 ovarian 72.5% | OVCAR-5 ovarian 91.2% | OVCAR-4 ovarian 34.6% | SK-OV-3 ovarian 94.6% | IGROV1 ovarian 62.8% | HS 578T breast 75.8% | NCI/ADR-RES ovarian 70.8%

Cc1nn(-c2ccccc2)c2nc(CCl)[nH]c(=O)c12
inactive: SK-MEL-2 melanoma 105% | EKVX NSCLC 99.2% | SN12C renal 95.7% | TK-10 renal 63.3% | ACHN renal 90.3% | CAKI-1 renal 99.6% | MOLT-4 leukemia 79.6% | SR leukemia 39.8% | OVCAR-8 ovarian 102% | OVCAR-5 ovarian 112% | OVCAR-4 ovarian 110% | SK-OV-3 ovarian 122% | IGROV1 ovarian 97.4% | OVCAR-3 ovarian 90.9% | HS 578T breast 120% | NCI/ADR-RES ovarian 105%
active: UO-31 renal -86.3%

Cc1ccc(Nc2ncnc3c2c(C)nn3-c2ccc([N+](=O)[O-])cc2)cc1
inactive: SK-MEL-2 melanoma 107% | EKVX NSCLC 67.8% | SN12C renal 90% | UO-31 renal 91.3% | TK-10 renal 97.9% | ACHN renal 62.8% | CAKI-1 renal 63.6% | CCRF-CEM leukemia 79.8% | MOLT-4 leukemia 87.3% | SR leukemia 68.6% | OVCAR-8 ovarian 72.6% | OVCAR-5 ovarian 101% | OVCAR-4 ovarian 46% | SK-OV-3 ovarian 71.7% | IGROV1 ovarian 84.1% | OVCAR-3 ovarian 46.3% | HS 578T breast 68.6% | NCI/ADR-RES ovarian 80.4%

N/C(=N\OC(=O)CSc1nc2ccccc2s1)c1ccc(Cl)cc1
inactive: SK-MEL-2 melanoma 101% | EKVX NSCLC 86.6% | SN12C renal 102% | UO-31 renal 76.6% | TK-10 renal 127% | ACHN renal 91.4% | CAKI-1 renal 83.4% | CCRF-CEM leukemia 102% | MOLT-4 leukemia 96.7% | SR leukemia 84.8% | RPMI-8226 leukemia 99.4% | OVCAR-8 ovarian 98% | OVCAR-5 ovarian 100% | OVCAR-4 ovarian 107% | SK-OV-3 ovarian 101% | IGROV1 ovarian 89% | HS 578T breast 97% | NCI/ADR-RES ovarian 101%

C#CCOc1ccc(C(Nc2cc(Cl)ccc2Cl)c2nnnn2C2CCCCC2)cc1 (configuration not stated)
active: EKVX NSCLC -8.05%
inactive: SK-MEL-2 melanoma 95% | SN12C renal 91.4% | UO-31 renal 62.5% | TK-10 renal 90.8% | ACHN renal 92% | CAKI-1 renal 44.4% | CCRF-CEM leukemia 85.8% | MOLT-4 leukemia 68.1% | RPMI-8226 leukemia 81.1% | OVCAR-8 ovarian 91.3% | OVCAR-5 ovarian 93.1% | OVCAR-4 ovarian 93.3% | SK-OV-3 ovarian 100% | IGROV1 ovarian 80.4% | OVCAR-3 ovarian 95.6% | HS 578T breast 87.4% | NCI/ADR-RES ovarian 80.2%

O=C(Nc1ccc(Cl)cc1)Nc1nc2ccc([N+](=O)[O-])cc2s1
active: SK-MEL-2 melanoma -40.8% | EKVX NSCLC 4.04% | SN12C renal -0.314% | UO-31 renal 3.55% | TK-10 renal -20.5% | ACHN renal 0.28% | CAKI-1 renal -16.5% | CCRF-CEM leukemia 4.8% | MOLT-4 leukemia -7.74% | SR leukemia -24.3% | OVCAR-8 ovarian 6.03% | OVCAR-4 ovarian -4.3% | SK-OV-3 ovarian -12.3% | OVCAR-3 ovarian -26.6% | HS 578T breast -15.8% | NCI/ADR-RES ovarian -6.91%
inactive: OVCAR-5 ovarian 18.4% | IGROV1 ovarian 14.7%

CCCCCCNC(=O)Oc1ccc(/C(=C(/C)c2ccc(OC)cc2)c2ccc(OCCN3CCCC3)cc2)cc1
active: SR leukemia 5.51%
inactive: SK-MEL-2 melanoma 93.4% | EKVX NSCLC 79.5% | SN12C renal 82.3% | UO-31 renal 38.7% | TK-10 renal 116% | ACHN renal 84.3% | CAKI-1 renal 87% | MOLT-4 leukemia 30.4% | RPMI-8226 leukemia 16.8% | OVCAR-8 ovarian 86.6% | OVCAR-5 ovarian 81.5% | SK-OV-3 ovarian 97.9% | IGROV1 ovarian 65.7% | HS 578T breast 83.7% | NCI/ADR-RES ovarian 77%
